{"source": "PubChem BioAssay AID652126", "about": "(The Scripps Research Institute Molecular Screening Center, 2013)", "note": "In all, about 370,000 compounds went through this assay and about 3,700 (1%) were called active.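 Rule for the calls: active = activation above the mean over all tested compounds plus 3 SD (cut at about 0.9% in these data); inactive = the rest.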 Only a selection was taken, and actives are over-represented in it overall."}
{"tested_on": "Nuclear hormone receptor DAF-12 (Strongyloides stercoralis)", "experiment": "ssDAF-12 driven luciferase reporter activation – cell-based, luminescence, HEK293, GRIP1 co-expression, lit1-tk-luc, primary screen (AID 652126);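 note: 0% = DMSO-only wells and 100% = 3 µM delta7-dafachronic acid wells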", "settings": "HEK293 ssDAF-12/GRIP1 lit1-tk-luc reporter, at 6.8 µM, active compounds read high, % of 3 µM dafachronic acid response"}
{"smiles": "Cc1ccc(NC(=O)c2ccc(Cl)nc2)cc1S(=O)(=O)N1CCOCC1", "activation": "-1.53% (inactive)"}
{"smiles": "c1ccc(C2=Nc3cccc4cccc(c34)N2)cc1", "activation": "1.19% (active)"}
{"smiles": "CCOC(=O)c1c(NC(=O)C2(C)Cc3ccccc3C(=O)O2)sc2c1CCCC2", "note": "(stereo not drawn)", "activation": "-1.31% (inactive)"}
{"smiles": "COc1ccccc1NC(=O)c1cc(Cl)nnc1Cl", "activation": "-0.66% (inactive)"}
{"smiles": "CCCCCN1CCCCC(NC(=O)C(C)CCC)C1=O", "note": "(stereo not drawn)", "activation": "-1.23% (inactive)"}
{"smiles": "Cc1ccc(NC(=O)c2cc([N+](=O)[O-])ccc2Cl)c(O)c1", "activation": "1.5% (active)"}
{"smiles": "COc1ccc(C(=O)NC2=NCCS2)c(OC)c1", "activation": "1.63% (active)"}
{"smiles": "C=CCOC/C=C/C#CCN(CC=C)Cc1ccc(OC)cc1OC", "activation": "-0.87% (inactive)"}
{"smiles": "Cc1cc(C(F)(F)F)c(C#N)c(SCC(=O)NC2CC2)n1", "activation": "-1.36% (inactive)"}
{"smiles": "c1ccc(Nc2nc(-c3ccncc3)cs2)nc1", "activation": "1.1% (active)"}
{"smiles": "O=C(O)C1CCN(c2ccc([N+](=O)[O-])cc2[N+](=O)[O-])CC1", "activation": "1.84% (active)"}
{"smiles": "CCN(C(=O)[C@@H](C1CC1)[C@@H](O)c1ccc2ccccc2c1)c1ccccc1", "activation": "-1.3% (inactive)"}
{"smiles": "COc1ccc(-c2cc(C(=O)NC(Cc3c[nH]c4ccccc34)C(=O)O)c(C)o2)cc1OC", "note": "(stereo not drawn)", "activation": "0.94% (active)"}
{"smiles": "COc1ccc(C(=O)c2c3ccc([N+](=O)[O-])cc3[n+]([O-])n2CCCN)cc1", "activation": "-1.18% (inactive)"}
{"smiles": "COCCNS(=O)(=O)c1cc(Br)ccc1OC", "activation": "-1.56% (inactive)"}
{"smiles": "COc1ccc2c(C(=O)c3ccc(C)cc3)n(CCC(N)=O)[n+]([O-])c2c1", "activation": "0.92% (active)"}
{"smiles": "O=C(CSc1nnc(-c2ccccc2)n1Cc1ccco1)Nc1ccccc1-c1ccccc1", "activation": "-1.67% (inactive)"}
{"smiles": "CSc1ccc(C=Nn2c(-c3ccc(F)cc3)n[nH]c2=S)cc1", "activation": "-1.67% (inactive)"}
{"smiles": "NC(c1csc(NC(=O)Nc2cccc(C(F)(F)F)c2)n1)C1CCCCC1", "note": "(stereo not drawn)", "activation": "-0.46% (inactive)"}
{"smiles": "Cc1ccc(-n2c(SCC(=O)Nc3cccc4ccccc34)nnc2-c2ccco2)cc1", "activation": "-0.86% (inactive)"}
{"smiles": "Cc1ccc(-n2c(SCC(=O)Nc3cccc4ccccc34)nnc2-c2ccccn2)cc1", "activation": "-1.66% (inactive)"}
{"smiles": "CN(C)CC(=O)N[C@@H]1C[C@@H]2O[C@H](CO)CC[C@@H]2O[C@@H]1CCc1ccc(C#Cc2ccccc2)cc1", "activation": "-1.63% (inactive)"}
{"smiles": "COc1ccc2c(c1)CN1CN(CCc3ccccc3)S(=O)(=O)CC21", "note": "(stereo not drawn)", "activation": "-0.04% (inactive)"}
{"smiles": "CCCCC(=O)N[C@@H]1CC[C@@]23CCCN2C(=O)CCC[C@H]3[C@H]1C", "activation": "-1.42% (inactive)"}
{"smiles": "CCCCNc1cccc2c1S(=O)(=O)N[C@@H](C)CO2", "activation": "-0.23% (inactive)"}
{"smiles": "Cc1[nH]nc(-c2ccc(OCc3cnn(-c4ccccc4)c3)cc2O)c1Oc1ccc(Cl)cc1", "activation": "-0.99% (inactive)"}
{"smiles": "COC(=O)[C@H](C(C)C)N(CCCc1cn(Cc2ccccc2)nn1)S(=O)(=O)c1ccc(F)cc1Br", "activation": "-2.17% (inactive)"}
{"smiles": "O=C(CSc1nc2ccccc2nc1N1CCCCC1)N1CCN(S(=O)(=O)c2cccc([N+](=O)[O-])c2)CC1", "activation": "-0.71% (inactive)"}
{"smiles": "CCCCn1c(SCC(=O)NCC2CCCO2)nc2ccc(N3CCOCC3)cc2c1=O", "note": "(stereo not drawn)", "activation": "-1.75% (inactive)"}
{"smiles": "CCN(CC)C(=O)CC[C@H]1CC[C@]2(CCCN(Cc3ccc(Cl)cc3)C2)O1", "activation": "-0.21% (inactive)"}
{"smiles": "Cc1csc(SCC(=O)Nc2sccc2C#N)n1", "activation": "0.96% (active)"}
{"smiles": "COc1cccc(NS(=O)(=O)c2ccc(-c3coc(C)n3)cc2)c1", "activation": "-0.73% (inactive)"}
{"smiles": "Nn1c(SCC(=O)N2c3ccccc3Sc3ccccc32)nnc1-c1n[nH]c2c1CCC2", "activation": "-1.79% (inactive)"}
{"smiles": "COC(=O)C1CN(CC(C)C)CCS(=O)(=O)N1Cc1ccc(C)cc1", "note": "(stereo not drawn)", "activation": "-0.69% (inactive)"}
{"smiles": "CC(c1nnc(SCC(=O)Nc2sccc2C#N)n1-c1ccc(Cl)cc1)N(C)C", "note": "(stereo not drawn)", "activation": "-0.72% (inactive)"}
{"smiles": "C#CCCN([C@H](C(=O)OC)C(C)C)S(=O)(=O)c1ccc(F)cc1Br", "activation": "-1.1% (inactive)"}
{"smiles": "CCCS(=O)(=O)Nc1c(C(=O)O)[nH]c2ccccc12", "activation": "0.51% (inactive)"}
{"smiles": "CCOc1ccc(N(CC(=O)Nc2c(C)n(C)n(-c3ccccc3)c2=O)S(=O)(=O)c2ccc(Cl)s2)cc1", "activation": "-0.93% (inactive)"}
{"smiles": "Cc1ccc(SCCC(=O)NCc2ccccn2)cc1", "activation": "-1.21% (inactive)"}
{"smiles": "C=CCN1[C@H](CC(C)C)COc2cccc(N3CCCC3)c2S1(=O)=O", "activation": "-1.93% (inactive)"}
{"smiles": "COC(=O)[C@]12C[C@H](CC(=O)NCc3cccc4ccccc34)C(=O)N(CCc3ccc(OC)c(OC)c3)C1=C[C@H](C1CCCC1)O[C@@H]2C", "activation": "-0.95% (inactive)"}
{"smiles": "CN1C(=O)/C(=N/OC(=O)c2ccccc2Br)c2ccccc21", "activation": "-1% (inactive)"}
{"smiles": "O=C(c1c[nH]c2ccccc12)N1CCC(Oc2cccnc2)CC1", "activation": "-1.03% (inactive)"}
{"smiles": "CCOC(=O)c1c(N)sc2c1CCCC2=O", "activation": "1.3% (active)"}
{"smiles": "COc1ccc(C(CNC(=O)c2cc3c(s2)CCCC3)N2CCOCC2)cc1", "note": "(stereo not drawn)", "activation": "-1.09% (inactive)"}
{"smiles": "CC(C)Cc1cc(C(=O)NCCc2ccccc2)no1", "activation": "1.34% (active)"}
{"smiles": "O=C(N1CCOCC1)N1CC[C@H]2[C@H](CCCN2Cc2ccc(F)cc2)C1", "activation": "-1.48% (inactive)"}
{"smiles": "Cc1nc2ccc(NC(=O)C3CCCCC3)cc2s1", "activation": "-1.51% (inactive)"}
{"smiles": "O=C(c1ccccc1)c1ccc(-c2ccccc2C(=O)NC2CCCCN(Cc3ccc(Cl)cc3)C2=O)cc1", "note": "(stereo not drawn)", "activation": "-0.93% (inactive)"}
{"smiles": "COC(=O)C12C=C3CC(c4ccccc4)=C3C(=O)N1Cc1[nH]c3ccccc3c1C2", "note": "(stereo not drawn)", "activation": "-1.07% (inactive)"}
{"smiles": "O=C(NC1CCCCN(Cc2ccc(Cl)cc2)C1=O)c1ccc(Br)cc1", "note": "(stereo not drawn)", "activation": "-1.36% (inactive)"}
{"smiles": "O=C(CCS(=O)(=O)c1ccccc1)Nc1ccc(Cl)c(Cl)c1", "activation": "-1.34% (inactive)"}
{"smiles": "OCCC1CN(Cc2cccn2-c2nccs2)CCN1CCc1ccccc1", "note": "(stereo not drawn)", "activation": "1.5% (active)"}
{"smiles": "O=S1(=O)CC(N2CCN(CCO)CC2)CN1Cc1cn(Cc2ccc(Cl)cc2)nn1", "note": "(stereo not drawn)", "activation": "-0.54% (inactive)"}
{"smiles": "O=C(Nc1nnc(-c2ccccc2)o1)c1cccc(S(=O)(=O)N2CCOCC2)c1", "activation": "-0.75% (inactive)"}
{"smiles": "O=S(=O)(c1ccc(Br)cc1)c1nc(-c2ccccc2)oc1N1CCOCC1", "activation": "-0.79% (inactive)"}
{"smiles": "Cn1c(SCC(=O)c2ccccc2)ncc(C(=O)Nc2ccc(F)cc2)c1=O", "activation": "-0.84% (inactive)"}
{"smiles": "NCC(=O)c1cccc2ccc[n+]([O-])c12", "activation": "-0.72% (inactive)"}
{"smiles": "N#Cc1c(C(F)(F)F)cc(-c2ccc(Cl)cc2)nc1SCC(=O)O", "activation": "1.77% (active)"}
{"smiles": "COc1ccc(Cn2ccc3ccc(-c4ccc5ccn(Cc6ccccc6C)c5c4)cc32)cc1", "activation": "-0.43% (inactive)"}
{"smiles": "O=C(NC1CCC1)c1ccc(C#CC2CC2)cn1", "activation": "0.89% (inactive)"}
{"smiles": "O=C(CSc1nnc(COc2ccccc2)n1-c1ccc(Cl)cc1)Nc1ccc2c(c1)OCO2", "activation": "-0.91% (inactive)"}
{"smiles": "CC(C)(C)NC(=O)C(c1cccnc1)N(C(=O)c1cnco1)c1ccc(C(C)(C)C)cc1", "note": "(stereo not drawn)", "activation": "-2.05% (inactive)"}
{"smiles": "Cc1ccc(NC(=O)c2csc3c2CCCC3)cc1", "activation": "1.46% (active)"}
{"smiles": "CC(C)C(=O)Nc1oc(-c2ccccc2)cc1C#N", "activation": "-1.13% (inactive)"}
{"smiles": "COC(=O)c1cccc(Cn2ccc3ccc(-c4ccc5ccn(C(=O)C6CCCCC6)c5c4)cc32)c1", "activation": "-1.1% (inactive)"}
{"smiles": "Cc1ccc(-c2nc3c(C)cc(Br)cn3c2Cc2ccccc2)cc1", "activation": "-0.47% (inactive)"}
{"smiles": "COc1cccc(NC(=O)Nc2ccc(F)cc2)c1", "activation": "1.74% (active)"}
{"smiles": "COC(=O)C1CN(CCc2ccccc2)CCS(=O)(=O)N1Cc1cccc(Cl)c1", "note": "(stereo not drawn)", "activation": "-0.43% (inactive)"}
{"smiles": "CCCC(NC(=O)c1ccco1)c1nc2ccccc2[nH]1", "note": "(stereo not drawn)", "activation": "-0.66% (inactive)"}
{"smiles": "CN(C)[C@H]1CCN(c2cccc3c2S(=O)(=O)N2CC[C@H](C2)O3)C1", "activation": "-0.74% (inactive)"}
{"smiles": "O=C(CSc1nc2c(c(=O)[nH]1)CCCC2)N1CCCCC1", "activation": "-1.67% (inactive)"}
{"smiles": "CC(C)(C)c1cnnn1-c1ccc([N+](=O)[O-])cc1", "activation": "-1.44% (inactive)"}
{"smiles": "Cc1cc(N)n2nc(-c3ccc(C(C)(C)C)cc3)cc2n1", "activation": "2.97% (active)"}
{"smiles": "CCOC(=O)c1c(CC(C)C)csc1/N=C/C1=C(O)CCCC1=O", "activation": "-1.42% (inactive)"}
{"smiles": "COc1ccc(/C=C/c2c(-c3cccc(C)c3)oc3ccc(-c4ccc5c(c4)OCO5)cc23)cc1", "activation": "-1.12% (inactive)"}
{"smiles": "CS(=O)(=O)N(CC(=O)N/N=C/c1ccccn1)c1ccc(Oc2ccccc2)cc1", "activation": "-0.77% (inactive)"}
{"smiles": "O=C(c1ccccc1)c1cc(-c2ccccn2)c(N2CCOCC2)s1", "activation": "-1.53% (inactive)"}
{"smiles": "O=C(CN(C(=O)CCC(=O)Nc1nccs1)c1ccc(F)cc1)NCc1ccc2c(c1)OCO2", "activation": "-0.97% (inactive)"}
{"smiles": "Cc1ccccc1CSc1nnc(Cn2c(=O)sc3ccccc32)n1C", "activation": "-1.22% (inactive)"}
{"smiles": "CCOC(=O)[C@@]12CCC3=C1N(CCC3)C(=O)[C@H](CC(=O)N1CCN(C(=O)c3ccco3)CC1)C2", "activation": "-0.8% (inactive)"}
{"smiles": "CC1=NN(/C(=N\\c2nnc(C)s2)Nc2ccccc2)[C@H](c2ccc(C)cc2)S1", "activation": "-1.96% (inactive)"}
{"smiles": "O=S(=O)(c1ccc(OCC(O)CN2CCN(c3ccccc3Cl)CC2)cc1)N1CCOCC1", "note": "(stereo not drawn)", "activation": "-1.31% (inactive)"}
{"smiles": "COC(=O)c1ccccc1-n1cc(COC(=O)NCCc2ccccc2)nn1", "activation": "-1.12% (inactive)"}
{"smiles": "CCc1ccc(NC(=O)N2CCc3ccccc3C2)cc1", "activation": "1.53% (active)"}
{"smiles": "N#Cc1c(NC(=O)c2ccc(N3CCOCC3)c([N+](=O)[O-])c2)sc2c1CCCC2", "activation": "-1.7% (inactive)"}
{"smiles": "COc1ccnc(C(=O)N2CCC(Oc3cccnc3)CC2)c1", "activation": "-1.55% (inactive)"}
{"smiles": "O=c1c2cc([N+](=O)[O-])ccc2nc2n1CCC2", "activation": "-0.82% (inactive)"}
{"smiles": "O=C(CN1CCCc2ccccc21)NCc1ccc(F)cc1", "activation": "1.32% (active)"}
{"smiles": "COc1ccc(O)c(C(=O)c2cnc3onc(C(C)C)c3c2)c1", "activation": "-0.89% (inactive)"}
{"smiles": "O=C(CN1CCSCC1)N/N=C/c1ccc(Cl)cc1", "activation": "1.53% (active)"}
{"smiles": "COc1ccc(C(=O)O/N=C(\\N)c2ccccn2)cc1[N+](=O)[O-]", "activation": "1.15% (active)"}
{"smiles": "CC(C)c1ccc(C=NNc2ccc([N+](=O)[O-])cn2)cc1", "activation": "1.01% (active)"}
